This is an account of results in PubChem BioAssay.

Each structure is given as a SMILES string. Values without a mark were called inactive. The rule behind the calls is not given here.

What is called inhibition is the percentage by which the read-out fell short of the control.

Chain of Pantothenate synthetase (Mycobacterium tuberculosis (strain ATCC 25618 / H37Rv)) (P9WIL5 whole entry, looked up): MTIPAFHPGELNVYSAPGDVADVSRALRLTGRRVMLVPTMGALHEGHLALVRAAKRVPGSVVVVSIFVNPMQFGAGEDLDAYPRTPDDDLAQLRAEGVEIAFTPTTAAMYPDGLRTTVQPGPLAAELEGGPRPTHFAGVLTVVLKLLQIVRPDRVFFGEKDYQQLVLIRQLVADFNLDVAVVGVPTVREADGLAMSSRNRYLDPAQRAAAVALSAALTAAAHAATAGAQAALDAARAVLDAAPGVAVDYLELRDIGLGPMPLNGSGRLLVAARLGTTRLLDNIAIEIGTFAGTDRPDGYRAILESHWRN

The assay has as its target Pantothenate synthetase (Mycobacterium tuberculosis (strain ATCC 25618 / H37Rv)) (UniProt P9WIL5). Briefly: Recombinant Mtb pantothenate synthetase (PanC) inhibitors, coupled enzyme, confirmatory (AID 375).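 Note: 0% = full reaction with vehicle and 100% = no enzyme background.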 The settings on record: coupled enzyme assay; at 10 µM, active compounds read high.
As for `Cn1c(Cc2ccccc2)nnc1SCC(=O)c1ccc(Br)s1`, the inhibition is 0%.
Regarding `CCC1CCCCN1C(=O)Cn1c(C(=O)OC)cc2sc(Cl)cc21` (stereo not given), the inhibition was 0%.
For `Cc1ccc(O)c(C(=O)c2cc(C#N)c(=O)n(CC3CCCO3)c2)c1` (stereo not given) the value was 8%; for `COc1ccc(-c2cnc(SCC(=O)Nc3ccc4c(c3)OCO4)n2Cc2ccco2)cc1`, 0%; for `CCOC(=O)c1[nH]c(=O)c2ccccc2c1O`, 0%.
Turning to `CC(=O)Nc1ccc(S(=O)(=O)NCc2cn3c(C)csc3n2)cc1`, the inhibition was 0%.
The figure for `O=C(NCCN1CCOCC1)C1CC(=O)N(c2ccc(F)c(Cl)c2)C1` (stereo not given) is 7%; for `CC(CCc1ccccc1)NC(=O)C1CCCN(c2nnc(-n3cccc3)s2)C1` (stereo not given) it is 0%; for `COc1cccc(-n2c(SC3CCOC3=O)nc3ccccc3c2=O)c1` (stereo not given) it is 2%.
The figure for `O=C(NC1CCc2ccccc21)C1CCN(S(=O)(=O)c2ccc(-n3cnnn3)cc2)CC1` (stereo not given) is 10%; for `CCCCc1c(O)nc(SCC(=O)Nc2ccc3c(c2)CCC3)[nH]c1=O` it is 2%; for `Oc1cccc(Nc2nc(NCC3CCCO3)c3ccccc3n2)c1` (stereo not given) it is 1%.
For `Cc1ccc(N(C(=O)c2ccncc2)C2C=CS(=O)(=O)C2)cc1` (stereo not given) the value was 5%.
For `Cc1ccc(C2Nc3ccccc3-c3nc4ccccc4n32)o1` (stereo not given), the inhibition was 0%.
The figure for `CN(C)CCCN1c2ccccc2CCc2ccc(Cl)cc21` is 1%; for `CCc1ccc(N2CC(C(=O)OCC(=O)NC3CCS(=O)(=O)C3)CC2=O)cc1` (stereo not given) it is 0%; for `COc1cccc(NS(=O)(=O)c2ccc3[nH]cc(C(=O)NC4CC4)c(=O)c3c2)c1` it is 2%.
For `c1ccc(Cn2nnc3c(N4CCC5(CC4)OCCO5)ncnc32)cc1` the value was 0%; for `CCOc1ccc(N(CC(=O)Nc2ccc(C)c(C)c2)S(=O)(=O)c2c(C)noc2C)cc1`, 0%.
For `CC1(C)CC(=O)C(C=NCC2CCNCC2)=C(O)C1` the value was 2%; for `Cc1c(NC(=O)c2coc(=O)c(Br)c2)c(=O)n(-c2ccccc2)n1C`, 7%.
In the case of `COC(=O)c1sc(S(=O)(=O)NCc2cccs2)c(C(=O)OC)c1C`, the inhibition is 0%.
For `Cc1ccc(N(CC2=NCCN2)c2cccc(O)c2)cc1` the value was 1%; for `CC1(C)Cc2cccc(OCC(=O)O)c2O1`, 5%; for `CC1(C)NC(=O)N(CC(O)CN2CCCCC2)C1=O` (stereo not given), 0%.
For `Cc1ccc(C(C)C)c(OCc2nnc(SCC(=O)Nc3ncc(C)s3)n2C)c1` the value was 2%.
For `O=C1NC(c2ccco2)Nc2ccccc21` (stereo not given) the value was 0%.
With `CC(NC(=O)CSc1n[nH]c(=O)n1C1CC1)C12CC3CC(CC(C3)C1)C2` (stereo not given), the inhibition was 3%.
The figure for `COCCNC(=O)C(C)OC(=O)c1nsc(Cl)c1Cl` (stereo not given) is 0%; for `CCN(CC)CCCN(Cc1cc2cc(OC)ccc2[nH]c1=O)C(=O)Nc1ccccc1` it is 9%; for `CS(=O)(=O)N1CCN(c2ccccc2NC(=O)c2cccs2)CC1` it is 2%.
The figure for `Cc1nnc(NC(=O)CSc2nc3c(c(=O)n2C)SC(C)C3)s1` (stereo not given) is 5%; for `O=C(CCNC(=O)Cn1ccc2ccccc2c1=O)NCCN1CCc2ccccc2C1` it is 3%.
The figure for `Cc1ccc(-c2noc(CCC(=O)NCC3CCN(Cc4cccc(C)c4)CC3)n2)cc1` is 8%; for `CCc1ccc(C2CC(c3ccccc3)n3ncnc3N2)cc1` (stereo not given) it is 0%; for `O=C(Nc1ccccc1C(=O)N1CCN(c2ccccc2)CC1)c1ccco1` it is 0%.
As to `c1ccc(CCn2nnnc2CN2CCN(C3CCCC3)CC2)cc1`, the inhibition is 2%.
Regarding `Cc1cc(/N=C/N(C)C)on1`, the inhibition was 0%.
Turning to `Cc1cc(C)cc(NC(=O)CCNS(=O)(=O)c2ccc3c(c2)oc(=O)n3C)c1`, the inhibition was 0%.
Turning to `O=C1NC(Cc2c[nH]c3ccccc23)C(=O)N1CCOc1ccccc1` (stereo not given), the inhibition is 2%.
